Compound activity: PubChem, National Center for Advancing Translational Sciences (NCATS)
Cycloheximide cs = affects cycloheximide protein synthesis inhibition readout, counter-screen | cell reporter, cycloheximide protein synthesis inhibition counterscreen | max response, % | 12% of 300,000 active; in the data active means max response mostly above about 13%, no sharp cut-off; inactive means mostly below about 14%; further: read at 38.3 µM for the half of the compounds with a filed dose
AmpC no deterg = inhibitors of E. coli AmpC beta-lactamase without detergent | P00811 | AmpC nitrocefin hydrolysis, absorbance 480 nm, 0.0001% Triton | Potency, µM (titrated, usually from 57.1 µM), most hits filed as inhibitors | 0.52% of 330,000 active | AID 485341; further: nearly all actives have a fitted effect of over 20% in size
Target sequence (P00811 whole entry, looked up): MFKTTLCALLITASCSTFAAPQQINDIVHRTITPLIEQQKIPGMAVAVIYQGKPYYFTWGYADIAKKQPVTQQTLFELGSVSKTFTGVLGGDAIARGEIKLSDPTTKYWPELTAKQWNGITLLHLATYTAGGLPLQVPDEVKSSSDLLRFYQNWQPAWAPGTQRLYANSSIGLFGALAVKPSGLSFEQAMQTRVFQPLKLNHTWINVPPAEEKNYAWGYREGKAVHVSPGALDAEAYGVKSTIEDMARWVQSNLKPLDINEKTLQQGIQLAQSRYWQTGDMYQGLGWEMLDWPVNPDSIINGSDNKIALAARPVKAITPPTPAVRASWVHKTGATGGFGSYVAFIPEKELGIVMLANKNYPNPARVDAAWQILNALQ
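AmpC (5.3 nM in the dispensed reagent) in 20 mM phosphate pH 7.0 with 0.01% (detergent screen) or 0.0001% Triton X-100 was preincubated with compounds for 15 min at room temperature. Nitrocefin was then added from an 800 uM solution, and hydrolysis was followed at 480 nm.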
AMA1 RON2 block = disrupts binding of P. falciparum AMA1 to RON2 | AlphaScreen AMA1-biotinylated RON2 peptide binding | Potency, µM (highest dose often 58.2 µM), hits mostly inhibitors | 0.2% of 360,000 active; further: nearly all actives have a fitted effect of over 45% in size
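AMA1 (3D7) with his tag at 25 nM final met compounds first, then biotinylated RON2 peptide at 25 nM; detection used donor plus acceptor beads, 10 µg/mL apiece, read by AlphaScreen after 30 min at room temperature.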
AmpC detergent = AmpC beta-lactamase inhibition with detergent present; P00811; AmpC hydrolysis of nitrocefin, absorbance 480 nm, 0.01% Triton; Potency, µM (top dose mostly 114 µM), actives largely listed as inhibitors; 0.041% of 370,000 active; further: nearly all actives have a fitted effect of over 25% in size
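20 mM phosphate pH 7.0 + 0.01% (detergent screen) or 0.0001% Triton X-100; 5.3 nM AmpC reagent; cpd preinc 15 min RT; nitrocefin (800 uM stock) to start; A480 q20 s × 4 min; Activity was normalised to no-enzyme and no-compound control wells.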
Shiga inhibitor = inhibitors of Shiga toxin in Vero cells | AID 2315 | 9.2% of 290,000 active | Vero cells, Shiga toxin protein synthesis inhibition reporter | inhibition, % at 38.7 µM; in the data active means inhibition mostly above about 28%, no sharp cut-off; inactive means mostly below about 43%
SARS PLpro yeast = blocks SARS-CoV papain-like protease in a yeast assay; 0.19% of 330,000 active; Potency, µM (doses to about 32.9 µM), most hits filed as activators; S. cerevisiae expressing SARS-CoV PLpro, growth rescue; calls by dose curve; further: nearly all actives have a fitted effect of over 55% in size
Numbers stand for hits; n = inactive; u = inconclusive; x = no result shown; [ ] = remark or other dose. Shown is part of a subset that was picked to be rich in hits. Unless noted, the call rests on the fitted dose curve; in most records, active means well fitted curve in the direction sought with a large enough effect; inconclusive means small, poorly fitted or top-dose-only effect, or another doubt; inactive means no such curve, though single readings can be large; an effect the other way counts as inactive or inconclusive.

SMILES	Cycloheximide cs	AmpC no deterg	AMA1 RON2 block	AmpC detergent	Shiga inhibitor	SARS PLpro yeast
COc1ccc(OC)c(Nc2nc(NCCCN(C)C)nc(N)c2[N+](=O)[O-])c1	n	n	n	n	n	n
COC(=O)CS(=O)(=O)c1ccc(C)cc1	n	n	n	n	n	n
O=[N+]([O-])c1ccc2nc(-c3ccc(OC(F)F)cc3)cn2c1	45	n	n	n	73	n
CN(C)/C=N/c1nc2nccc(-c3ccccn3)n2n1	n	n	n	u	n	n
Brc1ccc(-c2csc(N3CCCCCC3)n2)cc1	8.6	n	n	u	n	n
COc1ccccc1C(=O)N/N=C(\C)CC(=O)Nc1ccccc1NC(C)=O	19	n	n	u	x	n
COc1ccc(N2CCN(C(=O)CN3C(=O)NC4(CCCc5ccccc54)C3=O)CC2)cc1 (centres undefined)	x	n	n	u	x	n
Nc1nc(CSCc2ccccc2)nc(N2CCOCC2)n1	46	n	n	n	46	n
O=C(NCc1ccco1)C1CC(c2ccc(Cl)cc2)=NO1 (centres undefined)	27	n	n	n	n	n
O=C(NCC(=O)N1CCN(c2ncccn2)CC1)c1cccs1	33	n	n	n	n	n
COc1ccc(N2CCN(c3ncnc4nc[nH]c34)CC2)cc1	n	n	n	n	n	n
Cc1ccc(C(=O)c2ccccc2C(=O)OCC(=O)Nc2ccc(SC(F)F)cc2)cc1	16	n	n	n	n	n
CC(C)CC(C(=O)NC(C)(C)C)N(Cc1cccs1)C(=O)c1snc(C(N)=O)c1N (centres undefined)	49	n	n	u	47	n
COc1ccc(N=C(N)SCc2ccccn2)cc1	31	n	n	n	46	n
CC(C)NC(=O)c1[nH]nc2c1CCc1ccccc1-2	42	n	n	n	110	n
Clc1ccc(-c2csc(N3CCOCC3)n2)cc1	47	n	n	n	56	n
O=C(Nc1ccc(F)c(F)c1)c1cnc(-c2ccccc2)nc1-c1ccccc1	n	n	n	n	n	n
COc1cccc(Nc2ccc(-n3ccnc3)nn2)c1	n	n	n	n	n	n
CN1C(=O)C(C(=O)Nc2ccccc2F)c2ccccc21 (centres undefined)	n	n	n	n	n	n
CCNC(=S)NCc1ccco1	n	n	n	n	n	n
CC(=O)c1sc(NC(=O)CSC(C)C(=O)Nc2cc(C)on2)nc1-c1ccccc1 (centres undefined)	x	n	n	n	x	n
CC1(C)COCN1S(=O)(=O)c1ccc(C(=O)Nc2nnc(-c3ccc(Cl)s3)o2)cc1	n	n	n	n	n	n
O=C(c1ccco1)N1CCN(c2nc3ccc(Cl)cc3s2)CC1	x	x	x	n	x	x
COC(=O)C1C(=O)/C(=C(/C)N2CCCC2)C(=O)CC1(C)C (centres undefined)	n	n	n	n	n	n
Cc1ccc(NC(=S)N(N)CCO)cc1	n	n	n	n	42.8	n
SMILES	Cycloheximide cs	AmpC no deterg	AMA1 RON2 block	AmpC detergent	Shiga inhibitor	SARS PLpro yeast
CCOC(=O)c1csc(-c2ccc([N+](=O)[O-])cc2)n1	40	n	n	n	90	n
Cc1ccc(CNC(=O)c2ccc[nH]2)cc1	n	n	n	n	n	n
COC(=O)C1=C(c2ccccc2OCc2ccccc2)C[C@@H]2CC[C@H]1N2C(=O)NCCN1CCOCC1	x	n	n	n	x	n
CCOc1cccc(CN2CCC(n3nccc3NC(=O)C3CCCC3)CC2)c1	n	n	n	n	n	n
COc1ccc(C2NC(=O)c3ccccc3O2)cc1 (centres undefined)	n	n	n	n	n	n
Cc1ccc(NC(=O)CCNS(=O)(=O)c2cccs2)cc1F	26.2	n	n	n	69.7	n
C/C(CC(=O)Nc1ccc(Cl)c(C(F)(F)F)c1)=N\NC(N)=S	19.7	n	n	n	n	n
Cc1cc(Nc2ccccc2O)c2ccccc2n1	n	n	n	n	n	n
CC(C)C(=O)NCC1(N(C)C)CCCCC1	x	x	x	n	x	x
Cc1ccc(-c2c(C(=O)N3CCN(c4cccc(C)c4C)CC3)oc(=O)c3ccccc23)cc1	x	x	x	n	x	x
O=C(OCC(=O)N1CCc2ccccc21)c1cccnc1Cl	34.7	n	n	n	69.3	n
O=C(Nc1ccccn1)c1ccc(NC(=O)c2ccco2)cc1	40.0	n	n	u	71.5	n
O=C(c1cccs1)N1CC=C(c2ccccc2)CC1	x	n	n	n	x	n
CCN(Cc1ccc2c(c1)OCCO2)S(=O)(=O)c1ccc(NC(C)=O)cc1	x	n	n	n	x	n
COc1ccc(NC(=O)c2ccccc2-c2ccccc2C(=O)O)cc1	n	n	n	n	n	n
CCOC(=O)Cn1cncc1-c1ccc([N+](=O)[O-])cc1	72	n	n	n	84	n
CCn1c(SCC(=O)c2ccccc2)nnc1-c1cnccn1	52	n	n	n	107	n
CC1CN(C(=O)c2cccc(COc3ccc(Br)cc3)c2)CC(C)O1 (centres undefined)	58	n	n[11.6 µM]	n	13	n
CN(C)S(=O)(=O)c1ccc(NC(=O)/C=C/c2ccccc2Cl)cc1	n	n	n	n	n	n
Cc1ccc2nc(-c3ccc(NC(=O)COC(=O)c4ccco4)cc3)sc2c1	46	n	n	n	80	u
O=C(c1ccc(Oc2ccc(C(F)(F)F)cc2[N+](=O)[O-])cc1)N1CCOCC1	n	n	n	n	n	n
Nc1ccc(-c2nc3cc(N)ccc3s2)cc1	37.5	n	n	n	66.6	n
COC(=O)CSc1nnc(CNC(=O)c2cccs2)n1-c1cccc(C)c1	n	n	n	n	n	n
O=C(Cc1ccc(O)cc1)N/N=C/c1cccs1	n	n	n	u	n	n
Cc1ccc(NC(=O)COC(=O)C2=COCCO2)c([N+](=O)[O-])c1	26	n	n	n	n	n
SMILES	Cycloheximide cs	AmpC no deterg	AMA1 RON2 block	AmpC detergent	Shiga inhibitor	SARS PLpro yeast
CCn1c(SCC(=O)Nc2ccc3c(c2)OCCO3)nnc1-c1cccnc1	n	n	n	n	n	n
O=C(N/N=C/c1ccccc1O)c1ccc2c(c1)OCO2	50	n	n	n	96	n
CC(NC(=O)C1C(=O)N(CCO)C2(C)CC1c1ccccc1O2)c1ccccc1 (centres undefined)	n	n	n	n	n	n
CC(NCc1ccncc1)C12CC3CC(CC(C3)C1)C2 (centres undefined)	n	n	n	n	n	n
COc1ccc(-c2[nH]ncc2CN2CCCC2c2nonc2C)c(F)c1 (centres undefined)	n	n	n	n	n	n
Cc1csc(NC(=O)CSc2nccn2Cc2ccco2)n1	n	n	n	n	n	n
